These results are taken from PubChem BioAssay (NCI).

Some test systems named below: DU-145 prostate; K-562 leukemia; MALME-3M melanoma; MDA-MB-231 breast; RXF 393 renal; SF-268 CNS; SF-295 CNS; SF-539 CNS; UACC-257 melanoma; M14 melanoma; HCT-15 colon; HT29 colon; SNB-75 CNS; SNB-19 CNS; U251 CNS; PC-3 prostate; SK-MEL-5 melanoma; UACC-62 melanoma; LOX IMVI melanoma; SK-MEL-28 melanoma.
Experiment in all cases: NCI-60 one-dose screen, 48 h (100 = growth as untreated, 0 = no growth, -100 = all killed)
What all share (conditions): 10 µM unless noted

Each structure is given as a SMILES string. About 83,000 compounds went through this panel and 20% of them were active in at least one assay; those are over-represented in the sample as a whole.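 In brief: 96-well plates, 48 h treatment, single concentration, percent growth endpoint.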 A number with no mark means an inactive call. The source made the active and inactive calls. How the source made its calls: active means growth percent below 10; inactive means the rest.

Turning to `Cc1ccc(/C=C(\C#N)n2nnc3cc(Cl)c(Cl)cc32)cc1`, the growth in the assay with DU-145 prostate is 3.78% (active); in the assay on K-562 leukemia, 6.41% (active); in the assay on MALME-3M melanoma it was 44%; in the assay on MDA-MB-231 breast it was -14.9% (active); in the assay with RXF 393 renal, -33.5% (active); with SF-268 CNS, 12%. The growth in the assay on SF-295 CNS is -0.103% (active); with SF-539 CNS it was -13.1% (active); with UACC-257 melanoma it was 50.3%; in the assay on M14 melanoma, -23% (active); with HCT-15 colon, 11.7%; in the assay with HT29 colon, 12.3%. The growth with SNB-75 CNS is -24.6% (active); with SNB-19 CNS it was 17.7%; in the assay on U251 CNS it was 7.49% (active); in the assay with PC-3 prostate, 12.8%; in the assay on SK-MEL-5 melanoma, 14%; in the assay on UACC-62 melanoma, 26.1%. Also, the growth was -13.4% (active) with LOX IMVI melanoma and 41.3% in the assay on SK-MEL-28 melanoma.

On to `N#Cc1c(N)n2c(nc1=Nc1ccc(Cl)cc1)sc1cc(Cl)ccc12`, for which the growth in the assay on DU-145 prostate is 97.7%; in the assay on K-562 leukemia, 92.1%; with MALME-3M melanoma it was 85.4%; in the assay with MDA-MB-231 breast, 67.1%; with RXF 393 renal, 65.1%; in the assay with SF-268 CNS, 56.4%. Besides, the growth in the assay on SF-295 CNS was -2.32% (active); in the assay with SF-539 CNS it was 103%; with UACC-257 melanoma, 54.4%; in the assay with M14 melanoma, 62.2%; in the assay on HCT-15 colon, 96.2%; with HT29 colon, 33.4%. Besides, the growth is 21.1% in the assay with SNB-75 CNS; 75.5% with SNB-19 CNS; 71% with U251 CNS; 62.5% in the assay on PC-3 prostate; 61.1% with SK-MEL-5 melanoma; 63.4% in the assay with UACC-62 melanoma. Besides, the growth was 79.7% with LOX IMVI melanoma and 57.6% in the assay with SK-MEL-28 melanoma.

Take `O=C1Nc2ccc(Cl)cc2/C1=N/N=C/c1c[nH]c2ccccc12`: the growth in the assay on DU-145 prostate was 64.2%; in the assay with K-562 leukemia it was 88.4%; with MALME-3M melanoma it was 82.8%; in the assay on MDA-MB-231 breast it was 64.3%; in the assay with RXF 393 renal, 62.7%; with SF-268 CNS, 76.2%. The growth was 103% in the assay on SF-295 CNS; 82.6% with SF-539 CNS; 98.8% with UACC-257 melanoma; 72% with M14 melanoma; 66.9% in the assay with HCT-15 colon; 86.9% in the assay on HT29 colon. The growth in the assay with SNB-75 CNS was 58.1%; with SNB-19 CNS, 86.3%; in the assay with U251 CNS it was 70.9%; in the assay with PC-3 prostate, 93.8%; in the assay with SK-MEL-5 melanoma, 87.7%; in the assay with UACC-62 melanoma it was 43.1%. Also, the growth was 74% in the assay with LOX IMVI melanoma and 102% with SK-MEL-28 melanoma.

As for `O=C(/C=C/C12c3ccccc3C(c3ccccc31)C1C(=O)N(c3ccccc3)C(=O)C12)c1ccc(Cl)cc1` (stereo not given), the growth with DU-145 prostate was 21.8%; in the assay with K-562 leukemia, 18.2%; in the assay with MALME-3M melanoma, -32.7% (active); in the assay on MDA-MB-231 breast, -11.8% (active); with RXF 393 renal, -71.2% (active); in the assay on SF-268 CNS it was 43%. Also, the growth was 6.27% (active) in the assay with SF-295 CNS; 0.701% (active) with SF-539 CNS; 20.2% in the assay with UACC-257 melanoma; 30% in the assay on M14 melanoma; -0.519% (active) in the assay with HCT-15 colon; 8.4% (active) in the assay with HT29 colon. Moreover, the growth is 72.1% in the assay with SNB-75 CNS; 39.4% with SNB-19 CNS; 19.8% with U251 CNS; 22.3% with PC-3 prostate; -55.2% (active) in the assay with SK-MEL-5 melanoma; 5.42% (active) with UACC-62 melanoma. Further, the growth is -81.1% (active) in the assay with LOX IMVI melanoma and 4.17% (active) in the assay on SK-MEL-28 melanoma.

Consider `CC(C)n1nc(C#Cc2cccc(O)c2)c2c(N)ncnc21`, for which the growth in the assay on DU-145 prostate is -6.9% (active); in the assay with K-562 leukemia, -23% (active); with MALME-3M melanoma it was -74.9% (active); with MDA-MB-231 breast, -67.7% (active); with RXF 393 renal, -87.2% (active); in the assay on SF-268 CNS, -49.4% (active). Also, the growth in the assay on SF-295 CNS was -71.9% (active); with SF-539 CNS, -75.4% (active); in the assay on UACC-257 melanoma, -41.4% (active); with M14 melanoma, -63.8% (active); in the assay on HCT-15 colon, -11.2% (active); with HT29 colon it was -17.7% (active). For the same compound, the growth in the assay with SNB-75 CNS was -84.7% (active); in the assay with SNB-19 CNS, -21.4% (active); in the assay with U251 CNS it was -37.1% (active); with PC-3 prostate, -11.8% (active); in the assay on SK-MEL-5 melanoma, -91.8% (active); in the assay with UACC-62 melanoma, -88.9% (active). Also, the growth was -92.4% (active) in the assay on LOX IMVI melanoma and -47.5% (active) in the assay on SK-MEL-28 melanoma.

Take `COc1ccc(C(=O)/C=C/C23c4ccccc4C(c4ccccc42)C2C(=O)NC(=O)C23)cc1` (stereo not given): the growth is 97.4% in the assay on DU-145 prostate; 86.3% with K-562 leukemia; 98% in the assay with MALME-3M melanoma; 94.9% in the assay with MDA-MB-231 breast; 95.9% with RXF 393 renal; 90.5% in the assay with SF-268 CNS. Also, the growth was 106% in the assay on SF-295 CNS; 89.9% in the assay with SF-539 CNS; 89.4% in the assay with UACC-257 melanoma; 105% in the assay with M14 melanoma; 91.3% with HCT-15 colon; 97.3% in the assay on HT29 colon. In addition, the growth with SNB-75 CNS was 85%; in the assay with SNB-19 CNS, 92.6%; in the assay with U251 CNS it was 93.7%; with PC-3 prostate, 102%; in the assay with SK-MEL-5 melanoma, 95.9%; in the assay with UACC-62 melanoma it was 90.6%. Besides, the growth in the assay on LOX IMVI melanoma is 90.1%; with SK-MEL-28 melanoma, 108%.

Consider `COC(=O)CNC(=O)C(=O)c1c(O)c(O)c(C(C)C)c2cc(C)c(-c3c(C)cc4c(C(C)C)c(O)c(O)c(C(=O)C(=O)NCC(=O)OC)c4c3O)c(O)c12`, for which the growth in the assay with DU-145 prostate was 24.9%; in the assay on K-562 leukemia, 14.7%; in the assay with MALME-3M melanoma, 46.2%; in the assay on MDA-MB-231 breast, -13.6% (active); with RXF 393 renal, 53.8%; in the assay on SF-268 CNS, 26.8%. The growth with SF-295 CNS is 1.96% (active); with SF-539 CNS, 18.9%; with UACC-257 melanoma it was 52.1%; in the assay with M14 melanoma it was 36.7%; in the assay on HCT-15 colon, 18.3%; in the assay with HT29 colon, 6.08% (active). The growth with SNB-75 CNS was 57.5%; with SNB-19 CNS, 18.5%; with U251 CNS, 4.8% (active); with PC-3 prostate it was 18.7%; in the assay with SK-MEL-5 melanoma, 50.1%; in the assay on UACC-62 melanoma it was 48.5%. Also, the growth was 21.2% in the assay on LOX IMVI melanoma and 44.7% with SK-MEL-28 melanoma.

Take `O=C(c1ccccc1)c1ccc(N2C(=O)C3C4c5ccccc5C(/C=C/C(=O)c5ccccn5)(c5ccccc54)C3C2=O)cc1` (stereo not given): the growth in the assay with DU-145 prostate is 21.4%; with K-562 leukemia, 15.9%; in the assay with MALME-3M melanoma, -18.2% (active); with MDA-MB-231 breast it was -8.96% (active); in the assay on RXF 393 renal it was -48.5% (active); in the assay with SF-268 CNS it was 43.4%. In addition, the growth with SF-295 CNS was 10.8%; in the assay with SF-539 CNS it was -10.9% (active); in the assay with UACC-257 melanoma, 43.6%; in the assay on M14 melanoma it was 21.3%; in the assay with HCT-15 colon it was -21.7% (active); with HT29 colon it was 9.38% (active). Also, the growth with SNB-75 CNS was 46.7%; in the assay with SNB-19 CNS it was 28.2%; with U251 CNS it was 2.15% (active); in the assay on PC-3 prostate it was 28.4%; in the assay on SK-MEL-5 melanoma, 49.7%; with UACC-62 melanoma, 21%. Further, the growth is -76.6% (active) with LOX IMVI melanoma and 13.4% in the assay with SK-MEL-28 melanoma.
